The list is not random: actives were taken first. Their share in the collection is about 7.6%.
KCNH2 3.1 inh = inhibitors of human KCNH2 3.1 potassium channel isoform; U2OS KCNH2 3.1, thallium flux FluxOr; active compounds read low; activity change, % (tested at about 1.8 µM); 0.95% of 340,000 active; AID 720553;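 active = maximum activity change below -70%; inconclusive = maximum activity change from -70% to -50%; inactive = maximum activity change above -50%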;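 note: thallium influx rate constant from kinetic fluorescence after stimulation buffer; % is set by controls: 0 for no effect and ±100 for the full control effect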
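We transduce U2OS cells with the mutant 3.1 virus, culture them overnight, load FluxOr with Red40 quencher for 45 min, then add stimulation buffer and read kinetically for 2 min to derive a normalized rate constant.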
hERG WT inh = blocks the wildtype human KCNH2 potassium channel; U2OS, BacMam KCNH2, thallium flux FluxOr; active compounds read low; activity change, % at 1.84 µM; 0.37% of 340,000 active; AID 720551;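 active = maximum activity change below -70%; inconclusive = maximum activity change between -70% and -50%; inactive = maximum activity change above -50%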; note: % is set by controls: 0 for no effect and ±100 for the full control effect
Target sequence (Q12809 whole entry, looked up): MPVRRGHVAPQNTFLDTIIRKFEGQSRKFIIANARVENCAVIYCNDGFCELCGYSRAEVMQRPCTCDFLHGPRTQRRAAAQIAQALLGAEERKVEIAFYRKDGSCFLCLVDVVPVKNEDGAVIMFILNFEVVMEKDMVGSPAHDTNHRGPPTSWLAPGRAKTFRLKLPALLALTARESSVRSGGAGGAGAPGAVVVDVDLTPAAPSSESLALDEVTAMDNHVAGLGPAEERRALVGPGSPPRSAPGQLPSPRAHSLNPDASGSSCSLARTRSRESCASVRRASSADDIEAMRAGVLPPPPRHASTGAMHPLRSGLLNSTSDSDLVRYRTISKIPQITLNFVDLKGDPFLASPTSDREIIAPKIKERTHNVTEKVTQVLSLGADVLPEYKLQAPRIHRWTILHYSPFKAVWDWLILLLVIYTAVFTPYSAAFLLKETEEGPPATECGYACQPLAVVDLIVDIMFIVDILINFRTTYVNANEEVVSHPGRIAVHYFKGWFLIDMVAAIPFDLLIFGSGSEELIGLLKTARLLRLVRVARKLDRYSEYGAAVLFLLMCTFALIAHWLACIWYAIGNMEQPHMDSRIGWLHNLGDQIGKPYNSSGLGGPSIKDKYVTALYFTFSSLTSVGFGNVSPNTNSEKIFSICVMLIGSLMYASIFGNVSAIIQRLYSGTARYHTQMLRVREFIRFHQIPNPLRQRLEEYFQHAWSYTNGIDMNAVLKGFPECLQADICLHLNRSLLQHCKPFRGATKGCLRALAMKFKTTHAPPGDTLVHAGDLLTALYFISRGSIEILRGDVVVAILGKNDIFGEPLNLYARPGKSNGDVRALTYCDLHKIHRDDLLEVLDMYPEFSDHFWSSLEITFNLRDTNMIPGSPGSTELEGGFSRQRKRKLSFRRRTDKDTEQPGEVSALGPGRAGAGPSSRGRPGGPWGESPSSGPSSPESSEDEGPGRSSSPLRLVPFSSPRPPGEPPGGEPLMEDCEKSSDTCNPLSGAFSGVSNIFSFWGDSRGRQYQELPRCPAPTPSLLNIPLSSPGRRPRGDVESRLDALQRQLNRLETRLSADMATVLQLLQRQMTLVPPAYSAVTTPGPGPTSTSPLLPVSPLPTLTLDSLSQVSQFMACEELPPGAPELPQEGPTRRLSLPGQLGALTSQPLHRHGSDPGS
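U2OS cells were transduced with wild-type KCNH2 virus (2.03 x 10^8 / mL) for 4 h at room temperature, then cultured overnight at 37 C. Thallium flux was read with FluxOr dye. Rate constants were normalized to DMSO controls.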
KB-3-1 tox = KB-3-1 parental cell cytotoxicity; KB-3-1 viability, CellTiter-Glo ATP luminescence, 72 h; Potency, µM (titrated, usually from 46.1 µM), hits mostly cytotoxic; 1.4% of 400,000 active; AID 1347075; note: potency is the fitted concentration of half-maximal effect; % is set by controls: 0 for no effect and ±100 for the full control effect; nearly all actives have a fitted effect of over 60% in size
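KB-3-1 parental drug-naive adenocarcinoma cells in DMEM/10% FBS, incubated 72 h at 37 C with pin-transferred compounds across a concentration series. Viability by CellTiter-Glo luminescence; concentration-response curves fitted after normalization.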
MCF10A rereplic = induces DNA re-replication in MCF 10a normal breast cells. Potency, µM (doses to about 46.1 µM), without a hit: at the highest dose activity, positive = re-replication, hits mostly activators. 2.9% of 350,000 active. AID 624296. MCF 10A DNA re-replication, Hoechst nuclear intensity, 48 h; note: potency is the fitted concentration of half-maximal effect; % of control where 0% means no effect; nearly all actives have a fitted effect of over 50% in size
SW480 rerep = inducers of DNA re-replication in SW480 colon cancer cells; SW480 DNA re-replication, Hoechst DNA content imaging, 48 h; Potency, µM (series often up to 46.1 µM), for the others: at the highest dose re-replication activation, hits mostly activators; 1.8% of 340,000 active; note: potency is the fitted concentration of half-maximal effect; % of control where 0% means no effect; nearly all actives have a fitted effect of over 55% in size
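Per well, 250 cells were exposed to pinned compound for 48 hr. Nuclear DNA was visualised with Hoechst (40 min, 37 C) and total object intensity recorded by fluorescence scanning.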
KB-V1 MDR tox = KB-V1 MDR subline cytotoxicity; KB-V1 MDR cells viability, CellTiter-Glo, 72 h; Potency, µM (series often up to 46.1 µM), actives largely listed as cytotoxic; 3.4% of 400,000 active; AID 1347076; note: potency is the fitted concentration of half-maximal effect; % is set by controls: 0 for no effect and ±100 for the full control effect; nearly all actives have a fitted effect of over 60% in size
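Cells of the MDR subline KB-V1 are plated, dosed with compound at multiple concentrations, and incubated 72 h at 37 degrees C; CellTiter-Glo is then added and luminescence read after 10 min.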
* = called active by the depositor; i = inactive; ? = inconclusive; nt = no result shown. Unless noted, calls come from the whole dose curve; as a rule, active = well fitted curve in the direction sought with a large enough effect; inconclusive = small, poorly fitted or top-dose-only effect, or another doubt; inactive = no such curve, though single readings can be large; an effect the other way counts as inactive or inconclusive.

SMILES | KCNH2 3.1 inh | hERG WT inh | KB-3-1 tox | MCF10A rereplic | SW480 rerep | KB-V1 MDR tox
CCC(=O)N1CCc2cc(S(=O)(=O)NC(Cc3ccccc3)C(=O)O)ccc21 (stereo not given) | -13 | -4 | i | -3% | -7% | i
NC(=O)c1ccccc1NC(=O)/C=C/c1c(Cl)cccc1Cl | 2 | 6 | i | ? | ? | 4.1µM*
O=C(CSc1nc2ccccc2c(=O)n1Cc1ccccc1)Nc1ccc(Br)cc1C(=O)O | 13 | 11 | i | 23µM* | 12% | i
CC(C)c1nnc(NC(=O)C2CCN(C(=O)C(C)(C)C)CC2)s1 | nt | nt | i | nt | nt | i
CCOc1ccc(-c2nn(CC(=O)NC3CCCC3)c3c2cnc2ccc(F)cc23)cc1 | nt | nt | i | nt | nt | i
O=C(O)c1cc(S(=O)(=O)N(Cc2ccccc2)c2ccc(Cl)cc2)ccc1Cl | -25 | -5 | i | 21µM* | ? | i
Cc1ccc(C(=O)N/C(=C/c2ccco2)C(=O)NCCCn2ccnc2)cc1 | -93* | ? | i | 4% | -17% | i
CC1(Cc2ccc(Cl)c(Cl)c2)C(=O)Nc2ccc(S(=O)(=O)NC3CCCCC3)cc21 (stereo not given) | nt | nt | ? | nt | nt | 18µM*
COC(=O)C1=C(N)Oc2cc(C)n(Cc3ccncc3)c(=O)c2C1c1cccnc1 (stereo not given) | -4 | -3 | i | 4% | -8% | ?
O=C(CCN1CCc2ccccc2C1)c1ccc2c(c1)OCCO2 | -26 | -17 | ? | ? | 16µM* | ?
COc1cc(Cl)ccc1OCc1cc(C(=O)N2C[C@]3(C)C[C@H]2CC(C)(C)C3)no1 | -7 | -5 | nt | 21µM* | 7% | nt
CSc1cccc(NC(=O)CC(C)n2ccnc2)c1 (stereo not given) | 6 | -5 | i | 11% | -3% | i
CN(Cc1ccccc1)C(=O)c1ccc(NC(=O)Cc2cccc(NC(=O)C3CCCN(C(=O)C4CCC4)C3)c2)cc1 (stereo not given) | 30 | 1 | i | 2% | 3% | i
Cc1ccccc1C(=O)Nc1cccc(C(=O)OCc2cc(=O)n3ccsc3n2)c1 | nt | nt | i | nt | nt | i
COc1ccc(Cl)cc1NC(=O)NC(C)c1ccncc1 (stereo not given) | 18 | -1 | i | ? | 0% | 18µM*
Cc1sc2ncnc(OCC(=O)c3ccc(S(=O)(=O)N4CCCC4)cc3)c2c1C | 9 | -8 | ? | 6% | 4% | 4.6µM*
O=C(CCOc1cccc(Br)c1)Nc1ccc(F)c(S(=O)(=O)N2CCOCC2)c1 | 8 | -8 | i | ? | 11% | 23µM*
COc1ccc(NC(=O)CN2CCN(Cc3ccccc3)CC2)cc1 | -6 | 1 | i | -5% | -13% | i
COc1ccccc1CNS(=O)(=O)c1c(C(=O)N2CCCCCC2)c(C)n(C)c1C | 27 | 4 | i | 0% | 14% | i
O=C1CC2(CCN(C(=O)c3ccc(Br)cc3)CC2)Oc2ccccc21 | -18 | 30 | i | -1% | -8% | ?
Cc1ccc(NC(=O)CN2C(=O)C3(SCC(=O)N3c3cccc(Cl)c3)c3ccccc32)cc1C (stereo not given) | nt | nt | i | nt | nt | 10µM*
Cc1ccc(C(=O)N(CN2CCCC2=O)c2ccc(F)cc2)cc1C | 10 | 0 | i | 3% | -13% | 18µM*
CC(C)CCN(CCC(C)C)CC(O)Cn1c2ccccc2c(=O)c2ccccc21 (stereo not given) | -21 | 1 | i | 3.3µM* | ? | ?
COc1ccc(S(=O)(=O)N2CCOCC2)cc1NC(=O)COc1cccnc1[N+](=O)[O-] | -7 | -9 | i | 0.58µM* | -9% | i
COc1ccc(-n2c(SCCC#N)nnc2-c2cc(Cl)ccc2OC)cc1Cl | -28 | -4 | ? | 16µM* | ? | ?
SMILES | KCNH2 3.1 inh | hERG WT inh | KB-3-1 tox | MCF10A rereplic | SW480 rerep | KB-V1 MDR tox
COc1ccccc1CNC(=O)c1ccc(-c2nc(CN3CCc4ccccc43)c(C)o2)cc1 | nt | nt | ? | nt | nt | 10µM*
Cc1noc(C)c1S(=O)(=O)N(C)C[C@H]1Oc2c(NC(=O)Nc3ccc(C(F)(F)F)cc3)cccc2C(=O)N([C@H](C)CO)C[C@@H]1C | -13 | -5 | i | ? | 5% | i
COC(=O)c1[nH]c2ccc(Br)cc2c1NC(=O)C(C)N1CCN(C2CCCCC2)CC1 (stereo not given) | -70* | -72* | ? | 7% | ? | ?
Cc1ccc2c3c1C(=O)C(=O)N3C(C)(C)CC2C (stereo not given) | 6 | -1 | i | 26µM* | ? | i
O=C(Nc1cc(S(=O)(=O)N2CCOCC2)ccc1N1CCOCC1)c1ccccc1Cl | 0 | -5 | i | -1% | 3% | i
CS(=O)(=O)c1ccc(/C=C2\C=Cc3ccccc32)cc1 | nt | nt | i | nt | nt | i
O=C(N/N=C/c1ccccn1)c1ccccc1 | -6 | -9 | i | ? | 8% | i
Cc1[nH]nc2c1C(c1ccc(-c3ccc(Cl)cc3)o1)C(C#N)=C(N)O2 (stereo not given) | -18 | -6 | ? | ? | ? | ?
FC(F)(F)c1cccc(N2CCN(c3ccc4nnc(-c5ccccc5)n4n3)CC2)c1 | -30 | 6 | i | ? | 6% | 16µM*
Cc1cc(N2CCCC(C(=O)Nc3ccc4c(c3)CCC4)C2)n2ncnc2n1 (stereo not given) | 4 | 7 | ? | 4% | 2% | 4.6µM*
O=C(NC1=NCCS1)c1cccc(N2C(=O)c3ccccc3C2=O)c1 | -2 | -13 | i | 6.5µM* | -40% | ?
Cc1cc(N2CCN(Cc3cn(C)nc3-c3ccccc3F)CC2)cc(C)n1 | -11 | 4 | 6.5µM* | 16µM* | 7.3µM* | i
NS(=O)(=O)c1cccc(NC(=O)CSc2nnnn2-c2ccccc2)c1 | 18 | -3 | i | ? | 112% | ?
C/C(=N\NC(=O)c1ccccc1[N+](=O)[O-])c1c(O)cc(C)oc1=O | 9 | 29 | i | -6% | -7% | i
COc1ccc(NC(=O)c2cccc(S(=O)(=O)Nc3ccc(Br)cc3)c2)cn1 | 9 | 6 | 12µM* | ? | -4% | ?
CSc1nnc2c3ccccc3n(CCc3ccccc3)c2n1 | -2 | 2 | 9.2µM* | ? | ? | i
CN(C)CCCNc1cc(N2CCN(C)CC2)ncn1 | nt | nt | i | nt | nt | i
O=C(CN(c1ccc(Br)cc1)S(=O)(=O)c1ccc(Cl)c([N+](=O)[O-])c1)NCC1CCCO1 (stereo not given) | -16 | -32 | i | 16µM* | ? | ?
CNC(=S)NNC(=O)c1sc(-c2cc(C)on2)nc1C | -5 | -5 | ? | -2% | -2% | i
O=C(CSc1nnc2sc3ccccc3n12)N1CCN(c2ccccc2)CC1 | 17 | -6 | i | 1% | -3% | 8.2µM*
C/C(=N\Nc1ccc(Cl)c(C(=O)O)c1)c1cccc2ccccc12 | -13 | 5 | i | 5% | -8% | i
COc1ccc(Nc2nc(-c3cccs3)nc3ccccc23)cc1 | -20 | -16 | ? | 16µM* | 2% | 18µM*
